Rows were chosen to be rich in hits. Some 4.8% of all compounds tested hit in one or more screens of this group.
hcDAF12 agonist: activates DAF-12 receptor from parasite H. contortus; HEK293 hcDAF-12 lit1-tk-luc reporter, luminescence; 0% DMSO, 100% Δ7-dafachronic acid; activation, % at 6.8 µM; hit rate 1.4% among 370,000;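 active = activation above the mean of all tested compounds plus 3 SD, cut at about 5.5% in these data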;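 also: 100% = response to 3 µM Δ7-dafachronic acid high control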
NR1D1 modulator: modulators of human Rev-erb alpha DNA binding | Rev-erbα–FITC-DNA binding, fluorescence polarization, 90 min | hit rate 0.79% among 370,000 | P20393 | activity, % at 10 µM;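 active = activity above about 14%, limit read from the data; passing the limit was not always enough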;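 also: 0% = DMSO wells with 35 nM protein and 100% = DMSO wells with 750 nM protein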
Target sequence (P20393 whole entry, looked up): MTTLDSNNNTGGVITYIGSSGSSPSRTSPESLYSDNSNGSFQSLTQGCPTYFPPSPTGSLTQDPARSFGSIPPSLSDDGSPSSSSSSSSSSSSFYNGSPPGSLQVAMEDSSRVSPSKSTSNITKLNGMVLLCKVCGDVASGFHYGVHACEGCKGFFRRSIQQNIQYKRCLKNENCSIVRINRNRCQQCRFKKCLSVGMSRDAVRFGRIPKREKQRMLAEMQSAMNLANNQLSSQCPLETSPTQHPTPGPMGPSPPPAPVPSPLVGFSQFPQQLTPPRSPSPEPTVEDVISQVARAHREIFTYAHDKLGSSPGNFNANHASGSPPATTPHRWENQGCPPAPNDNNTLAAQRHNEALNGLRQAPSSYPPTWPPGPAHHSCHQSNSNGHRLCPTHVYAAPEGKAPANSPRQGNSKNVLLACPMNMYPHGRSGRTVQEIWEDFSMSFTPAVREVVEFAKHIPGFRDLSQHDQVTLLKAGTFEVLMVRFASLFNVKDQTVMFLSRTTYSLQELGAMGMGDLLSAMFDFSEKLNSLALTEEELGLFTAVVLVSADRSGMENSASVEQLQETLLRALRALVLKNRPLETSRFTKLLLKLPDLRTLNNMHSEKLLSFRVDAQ
ssDAF-12 act: activators of S. stercoralis DAF-12 nuclear receptor; HEK293 ssDAF-12/GRIP1 lit1-tk-luc reporter, luminescence; % of 3 µM dafachronic acid response; activation, % at 6.8 µM; hit rate 1% among 370,000;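 active = activation above the mean over all tested compounds plus 3 SD, cut at about 0.9% in these data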;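 also: 0% = DMSO-only wells and 100% = 3 µM delta7-dafachronic acid wells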
DAX1 inh-1: NR0B1 (DAX1) inhibition; inhibition, % at 6.75 µM; hit rate 0.99% among 340,000; AID 504766; HEK293 Gal4-DAX1 luciferase reporter, luminescence; P51843;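 active = inhibition above the mean over all tested compounds plus 3 SD, cut at about 4.2% in these data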;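 also: 0% = DAX1-transfected cells with DMSO and 100% = empty-vector control cells with DMSO; inhibition shows as a rise in luminescence from relieved DAX1 repression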
hgDAF12 agonist: hgDAF-12 agonism, primary luciferase screen. AID 687014. hit rate 1.8% among 370,000. activation, % at 6.8 µM. HEK293 GAL4-hgDAF12 UAS-luciferase reporter, agonist luminescence; normalized to butyrate control;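 active = activation above a cutoff set at the mean of all screened compounds plus 3 SD, cut at about 10% in these data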;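 also: 0% = DMSO wells and 100% = sodium butyrate wells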
DAX1 inh-2: DAX1 (NR0B1) inhibition, primary screen | HEK293T StAR-luciferase reporter, SF-1/DAX-1 repression relief | inhibition, % at 6.8 µM | hit rate 1.1% among 370,000 | AID 652010;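 active = inhibition above the mean over all tested compounds plus 3 SD, cut at about 3.6% in these data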;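 also: 0% = DAX-1 cells with DMSO and 100% = cells lacking DAX-1 with DMSO; higher inhibition means more luminescence from relief of DAX-1 repression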
Rev-erbA confirm: confirmation of modulators of human Rev-erb alpha DNA binding; shares compounds with NR1D1 modulator; Rev-erb alpha FITC-DNA binding, fluorescence polarization, 90 min; activation, % at 25 µM; hit rate 61% among 3,000; AID 1259319;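 active = activation at or above a set limit, or at least 3 SD above the negative control mean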;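 also: 0% = 35 nM protein with DMSO and 100% = 750 nM protein high control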
RORg DNA counter: counter-screen for Rev-erb alpha modulators: RORgamma DNA binding; AID 1259320; shares compounds with NR1D1 modulator; hit rate 8% among 910; purified RORgamma protein-FITC-DNA binding, fluorescence polarization; IC50, µM;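 active = Compounds whose fitted half-maximal concentration for disrupting protein-DNA binding is below 10 micromolar; the record names Rev-erb in its text, so the target is in doubt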
Active calls of the source: *; i = inactive; / = no result given.

SMILES	hcDAF12 agonist	NR1D1 modulator	ssDAF-12 act	DAX1 inh-1	hgDAF12 agonist	DAX1 inh-2	Rev-erbA confirm	others
COc1ccc(-c2c(NC(=O)c3ccco3)n(-c3ccc(C)cc3)nc(C)c2=O)cc1	3	2	-1	/	0	0	/
Cc1cccc(-c2cccc3c4c([nH]c23)[C@@H]2C[C@H](N(C)C(=O)c3ccccc3F)[C@H]([C@H](C)O)CN2CC4)c1	2	6	-2	/	-1	0	/
CCCC[C@H]1C2CC(OC(=O)NCc3ccc(Cl)cc3)C(C2)[C@H]2CCCCN21 (stereo partly drawn)	-3	-3	-1	/	8	0	/
CC1Cc2ccccc2N1C(=O)CSc1nc2cc3c(cc2cc1C#N)OCO3 (stereo not drawn)	-1	70*	-1	-1	2	0	32*
CCCCNS(=O)(=O)CC1NCc2ccc(C)cc21 (stereo not drawn)	2	-4	-1	/	3	0	/
COc1cccc(NC(=O)c2oc3ccccc3c2NC(=O)c2ccc3c(c2)OCO3)c1	1	4	-1	-1	-1	-1	/
COC(=O)[C@]12C[C@H](CC(=O)NCC3CCCCC3)C(=O)N(Cc3ccc(Cl)cc3Cl)C1=C[C@H](C(C)(C)C)O[C@@H]2C	-2	-5	0	/	2	1	/
Cc1nn2c3c(cnc2c1-c1ccccc1)C(=O)CC(c1ccco1)C3 (stereo not drawn)	-1	17	-1	-2	2	0	/
CCc1nonc1NC(=O)c1oc2ccccc2c1C	-1	0	-1	0	3	0	/
COC(=O)[C@]12C[C@H](CC(=O)NCC3CCCCC3)C(=O)N(Cc3cccc4ccccc34)C1=C[C@H](C1CCCC1)O[C@@H]2C	1	4	0	/	6	0	/
Cc1ccc(N2CC(C(=O)Nc3ccc4c(c3)OCO4)CC2=O)cc1 (stereo not drawn)	-1	-4	0	1	0	0	/
COc1ccc2oc(=O)c(C(=O)NCc3ccc(F)cc3)cc2c1	-1	30*	-2	0	1	0	13
Cc1nn2c(N)c(C#N)cnc2c1-c1ccc(Cl)cc1	2	51*	-1	1	0	1	34*	RORg DNA counter=>40
CC(=O)N[C@H]1C[C@@H]2O[C@H](CO)CC[C@@H]2O[C@@H]1CCc1ccc(-c2ccc(F)cc2)cc1	-1	0	-1	/	-1	0	/
CCN(CC)c1ccc2cc(S(=O)(=O)c3ccc(Cl)cc3)c(=O)oc2c1	-1	17*	-1	2	-1	-1	19*
COc1ccccc1-c1nnc(NC(=O)c2ccc3c(c2)OCO3)s1	-1	55*	-1	-1	0	0	10
COc1ccc(-c2nn(C)c(=O)c3ccccc23)cc1NC(=O)COc1ccc(C)cc1	-1	34*	-2	0	-2	-1	8
COC(=O)C[C@H]1CC[C@@H]2[C@@H](COc3ccc(NC(=O)Nc4ccccc4OC)cc3C(=O)N2C)O1	-3	3	-1	/	0	0	/
CC(c1ccccc1)n1cc(C(=O)NCCCN2CCCC2)nn1 (stereo not drawn)	1	-7	-1	/	3	1	/
O=C(COC(=O)c1ccc2ccccc2c1)Nc1ncc(C(F)(F)F)cc1Cl	-1	34*	-1	1	-1	0	13
CCCCCCSc1ccc(-c2nc3cnccn3c2NCCCC)cc1	-1	25*	-1	0	0	0	14
Cc1ccc(C(=O)NC(=S)Nc2ccc(-c3cc4ccccc4oc3=O)cc2)c(C)c1	-4	68*	-2	-2	-9	0	18*
CCCCCNC(=O)c1c[nH]c2ccc(S(=O)(=O)N3CCC4(CC3)OCCO4)cc2c1=O	-2	38*	-2	-1	1	0	48*	RORg DNA counter=>40
O=C(O)c1cc(-c2ccc(/C=C3/SC(=S)N(Cc4ccccc4)C3=O)o2)ccc1Cl	-2	21*	0	0	-1	0	18
C[C@@H]1C=CCCO[C@]12C(=O)Nc1ccccc12	1	-11	0	/	1	0	/
SMILES	hcDAF12 agonist	NR1D1 modulator	ssDAF-12 act	DAX1 inh-1	hgDAF12 agonist	DAX1 inh-2	Rev-erbA confirm	others
C=CCNC(=O)Cn1nnc(-c2ccc(-c3ccc(OC)cc3)cc2)n1	3	39*	-1	0	6	0	1
CCOc1ccc(-n2c(SCC(=O)N3CCc4ccccc43)nnc2-c2c[nH]c3ccccc23)cc1	2	93*	-1	1	-1	1	24*
COC(=O)[C@]12C[C@H](CC(=O)NCc3ccc(OC)c(OC)c3)C(=O)N(Cc3ccccc3)C1=C[C@H](C(C)(C)C)O[C@@H]2C	-1	-2	-1	/	1	2	/
CC(/C=N/NC(=O)c1cc(C2CC2)[nH]n1)=C\c1ccccc1	0	-5	-1	1	-1	1	/
COc1ccccc1NC(=O)c1sc(NC(=O)c2ccco2)c(C#N)c1C	1	104*	-2	0	1	1	47*	RORg DNA counter=>40
CCCCn1c(SC(C)C(=O)NCC2CCCO2)nc2cc(C(=O)OC)ccc2c1=O (stereo not drawn)	-2	40*	0	-2	-1	-2	32*	RORg DNA counter=>40
Fc1ccc(-n2c(-c3cccs3)nc3nc4ccccc4nc32)cc1	-1	75*	0	-1	2	0	59*	RORg DNA counter=>40
COC(=O)[C@]1(CNC(C)=O)CC(=O)N(Cc2ccc(Cl)cc2)[C@@H]1c1ccc(OC)cc1	1	6	-1	/	-2	0	/
CCc1nnc2sc(-c3ccc(NC(=O)c4ccc5c(c4)OCCO5)cc3)nn12	-1	92*	-1	-2	-1	-1	58*
O=C1c2cccc3c(N4CCCCC4)ccc(c23)C(=O)N1c1cccc(O)c1	-1	61*	-1	1	6	0	62*	RORg DNA counter=>40
Cn1ccc(NC(=O)c2ccc(Cl)cc2)n1	0	4	-1	0	7	3	/
NS(=O)(=O)c1ccc(CCNC(=O)c2cc(-c3ccccn3)nc3ccc(Br)cc23)cc1	1	34*	-1	-2	0	0	30*	RORg DNA counter=>40
COc1ccc(C(=O)NNC(=O)C(Cc2ccc(O)cc2)NC(=O)c2ccccc2NC(=O)c2ccc(OC)cc2)cc1 (stereo not drawn)	-3	45*	-1	1	-3	-1	36*	RORg DNA counter=>40
CCn1c(-c2ccc(N(C)C)cc2)nc2ccccc21	4	2	0	-1	3	-1	/
Cc1nc(SCc2nc3ccccc3[nH]2)c2oc3cc(Br)ccc3c2n1	3	46*	-1	1	-2	0	53*	RORg DNA counter=>40
CCOC(=O)c1sc(NC(=O)c2cc3ccccc3o2)nc1C	1	30*	-1	1	4	3	5
CCOC(=O)c1cc(-c2ccccc2)sc1NC(=O)CN1C(=O)c2ccccc2C1=O	-1	33*	-1	3	0	0	8
COc1ccc(C(CNC(=O)c2oc3ccc(Br)cc3c2C)N2CCCCC2)cc1 (stereo not drawn)	-1	2	-1	-1	3	1	/
Clc1cc(Cl)cc(CNC2CCC23CCCCC3)c1 (stereo not drawn)	-1	-6	-1	/	0	/	/
Cc1ccc(C(=O)N2CCC[C@@H]2C(=O)N2CCC[C@@H]2C(=O)NCc2ccccc2)cc1	0	-4	-1	/	1	0	/

Source: PubChem
